Bioassay records: PubChem, National Center for Advancing Translational Sciences (NCATS)
Most compounds without a hit are left out; they make up all but 0.35% or so of the library.
GLS inhibitor – inhibitors of human glutaminase (GLS); O94925; GLS enzymatic activity, qHTS titration; Potency, µM (top dose mostly 45.5 µM), without a hit: top-dose activity change, negative = inhibition, usual class: inhibitors; 410,000 tested, 0.21% active; AID 624170
Target sequence (O94925 whole entry, looked up): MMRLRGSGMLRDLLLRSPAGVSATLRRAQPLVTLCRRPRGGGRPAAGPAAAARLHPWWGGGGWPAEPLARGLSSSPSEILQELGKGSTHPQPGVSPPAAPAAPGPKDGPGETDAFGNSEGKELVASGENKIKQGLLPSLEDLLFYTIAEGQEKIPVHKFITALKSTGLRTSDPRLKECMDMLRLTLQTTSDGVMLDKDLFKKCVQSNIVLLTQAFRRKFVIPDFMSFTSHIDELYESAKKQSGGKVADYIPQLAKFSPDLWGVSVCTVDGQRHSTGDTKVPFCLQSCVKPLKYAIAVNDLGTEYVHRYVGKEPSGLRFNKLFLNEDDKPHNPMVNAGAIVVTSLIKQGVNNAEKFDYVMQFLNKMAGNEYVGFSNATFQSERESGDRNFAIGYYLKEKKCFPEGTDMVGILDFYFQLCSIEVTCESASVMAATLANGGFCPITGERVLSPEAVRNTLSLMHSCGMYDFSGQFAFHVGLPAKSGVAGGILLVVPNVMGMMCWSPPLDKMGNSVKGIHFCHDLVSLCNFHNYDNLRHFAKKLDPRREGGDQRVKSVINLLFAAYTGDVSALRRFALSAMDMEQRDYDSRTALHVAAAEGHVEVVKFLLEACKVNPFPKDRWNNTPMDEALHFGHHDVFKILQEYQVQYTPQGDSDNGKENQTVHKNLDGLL
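Enzyme dispensed in phosphate buffer (45 mM, pH 8.2, 0.02% Tween-20), compounds pinned in, then 1 mM L-glutamine solution and the glutamate oxidase–HRP–Amplex Red mix added; fluorescence read immediately and again after 30 min at room temperature.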
Anesthetic bind – candidate novel general anesthetic via apoferritin binding. P02791. apoferritin/1-aminoanthracene competitive binding, fluorescence. Potency, µM (doses to about 77.5 µM), without a hit: at the top dose activity change, negative = displacement, hits mostly inhibitors. 350,000 tested, 0.074% active; also: nearly all actives have a fitted effect of over 20% in size
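Horse-spleen apoferritin (10 uM) was mixed with 50% saturated 1-aminoanthracene in PBS, exposed to compounds for 10 min at room temperature, and read for fluorescence (ex 380 nm, em 535 nm). Competitive displacement was fitted with a four-parameter Hill equation.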
B2AR arrestin – agonists driving beta-arrestin recruitment to human beta2-adrenergic receptor. Potency, µM (doses to about 46.1 µM), for the others: at the highest dose activation, usual class: activators. P07550. 330,000 tested, 0.02% active. AID 492947. beta-arrestin recruitment to beta2AR, cell-based reporter;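 also: 0% = DMSO controls and full agonism = EC100 isoproterenol or metaproterenol; nearly all actives have a fitted effect of over 65% in size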
MBNL1 CUG block – MBNL1-poly(CUG) RNA binding inhibition; AID 2675; Potency, µM (doses to about 57.5 µM), for the others: at the top dose activity change, negative = inhibition, actives largely listed as inhibitors; TR-FRET MBNL1-His/biotin-(CUG)12 binding, 665/545 ratio; 280,000 tested, 0.036% active; Q9NR56; active = well fitted inhibition curve with a large enough effect in the signal ratio, with a control signal flat, not every such curve was filed as active; inconclusive = small, poorly fitted or top-dose-only effect, or effect the other way, or a change in a side signal; inactive = no such curve, though single readings can be large or run the other way; the % refers to the signal ratio
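MBNL1-His + Biotin-(CUG)12, cpd titration 92 nM–58 uM; Tb anti-His Ab 0.055 ng/ul, SA-XL665 5 nM (final); 60 min RT; ratiometric 665/545 nm, Ex 340 nm; normalized to buffer and full-complex controls.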
BCR signal inh – inhibitors of chronic active B-cell receptor signaling. Potency, µM (top dose mostly 46.1 µM), for inactives: at the top dose activity change, negative = inhibition, most hits filed as inhibitors. AID 493014. ABC-DLBCL IkBa-CBG/CBR reporter, luminescence ratio, 4 h. 340,000 tested, 0.05% active; active = well fitted inhibition curve with a large enough effect in the signal ratio, with a control signal flat, not every such curve was filed as active; inconclusive = small, poorly fitted or top-dose-only effect, or effect the other way, or a change in a side signal; the % refers to the signal ratio;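 also: plate controls were basal doxycycline-induced cells for no effect and cells given 10 µM MG132 for full effect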
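Doxycycline induced both beetle luciferases in TMD8 lymphoma cells; IKK-driven degradation limits the IkappaBalpha-fused green signal, while red luminescence normalises for cell number and nonspecific effects. Compounds tested up to 46 uM, 4 hrs.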
* = called active by the depositor; ! = not confirmed by another sample. Unless noted, calls follow the shape of the dose curve; as a rule, active = well fitted curve in the direction sought with a large enough effect; inconclusive = small, poorly fitted or top-dose-only effect, or another doubt; inactive = no such curve, though single readings can be large; an effect the other way counts as inactive or inconclusive. Unless noted, % is scaled to controls: 0 for no effect and ±100 for the full control effect; potency is read from the fitted curve at half-maximal effect.

For C=C(C)C(=O)Nc1cccc(C2=NOC3(C2)C[C@H](C(N)=O)N(C(=O)c2ccccc2)C3)c1 (stereo partly specified) the results were GLS inhibitor 5.1%, Anesthetic bind -3.9%, B2AR arrestin -0.4%, MBNL1 CUG block -22.3% and BCR signal inh -8.3%.
Screening c1ccc(Nc2ccccn2)nc1 returned GLS inhibitor -1.7%, Anesthetic bind 1.0%, B2AR arrestin -1.0%, MBNL1 CUG block -0.3% and BCR signal inh inconclusive.
For CCc1nc2ccc(C(=O)N3CCN(c4cccc(C)c4C)CC3)cc2nc1CC the results were GLS inhibitor 6.31µM*!, Anesthetic bind -16.1%, B2AR arrestin 0.0%, MBNL1 CUG block -1.3% and BCR signal inh 17.6%.
Screening O=C(COC(=O)CC1CC2CCC1C2)NC(=O)NCc1ccco1 (stereo unspecified) returned GLS inhibitor 2.5%, Anesthetic bind 12.6µM*, B2AR arrestin 2.8%, MBNL1 CUG block -2.6% and BCR signal inh 2.1%.
`CCN(CC)C(=O)c1ccc(Nc2nnc(-c3ccc(O)cc3)c3ccccc23)cc1` gave GLS inhibitor 10µM*, Anesthetic bind 3.2%, B2AR arrestin -0.6%, MBNL1 CUG block inconclusive and BCR signal inh inconclusive.
O=C(O)c1sc(C(=O)O)c(-c2ccccc2)c1-c1ccccc1 was read as GLS inhibitor 7.8%.
COc1ccc2cc1Oc1cc3c(cc1OC)CC[N+](C)(C)C3Cc1ccc(cc1)Oc1c(OC)c(OC)cc3c1C(C2)[N+](C)(C)CC3 (stereo unspecified) was read as GLS inhibitor -1.7%.
CC[C@@H]([C@H](C)O)n1ncn(-c2ccc(N3CCN(c4ccc(OCC5CO[C@@](Cn6cncn6)(c6ccc(F)cc6F)C5)cc4)CC3)cc2)c1=O (stereo partly specified) was read as GLS inhibitor 2.7%.
`Cc1ccc(C(=O)N2CCc3cc(CNS(=O)(=O)c4cccs4)ccc32)cc1` gave GLS inhibitor 5.6% and Anesthetic bind -2.3%.
`Cc1ccc(-c2nc3sc(CCNC(=O)c4ccc(F)c(F)c4)c(C)n3n2)cc1` gave GLS inhibitor -14.7%, Anesthetic bind 6.4% and BCR signal inh -19.7%.
CCCNC(C)C(=O)Nc1ccccc1C (stereo unspecified) was read as GLS inhibitor 1.4%, Anesthetic bind -1.7%, B2AR arrestin 3.16µM*, MBNL1 CUG block -1.1% and BCR signal inh 9.9%.
O=C(Nc1ccc(Cl)cc1)c1cc2c(cc1O)[nH]c1ccccc12 was read as GLS inhibitor 12.6µM*, Anesthetic bind 3.7%, B2AR arrestin -0.5%, MBNL1 CUG block -0.6% and BCR signal inh 17.0%.
Screening Nc1ccc(C(=O)Nc2ccc3c(O)cc(S(=O)(=O)O)cc3c2)cc1 returned GLS inhibitor 6.31µM*.
Cc1nn(C(C)C(=O)NC2CCC(C)CC2)c(=O)c2cc3sccc3n12 (stereo unspecified) was read as GLS inhibitor 2.8% and Anesthetic bind -10.6%.
O=C(N/N=C/c1ccc(-c2ccccc2Cl)o1)c1ccccc1 was read as GLS inhibitor -0.3%, Anesthetic bind -1.7%, B2AR arrestin 0.3%, MBNL1 CUG block -3.1% and BCR signal inh inconclusive.
For COc1ccccc1NC(=O)Cc1noc(CSc2cccc[n+]2[O-])n1 the results were GLS inhibitor -6.8%, Anesthetic bind -13.3%, B2AR arrestin 0.0%, MBNL1 CUG block 1.0% and BCR signal inh 23.1µM*.
Cc1ccc(/C=N/NC(=O)NC2CCCCC2)o1 was read as GLS inhibitor -12.4%, Anesthetic bind -15.2%, B2AR arrestin 0.2%, MBNL1 CUG block 6.9% and BCR signal inh inconclusive.
Screening O=c1c2nccnc2[nH]c(=S)n1Cc1ccccc1Cl returned GLS inhibitor 10µM*, Anesthetic bind -6.5%, B2AR arrestin -0.1%, MBNL1 CUG block inconclusive and BCR signal inh -0.3%.
For O=C(O)C1C2CCC(O2)C1C(=O)Nc1cnn(Cc2ccccc2)c1 (stereo unspecified) the results were GLS inhibitor -5.0%, Anesthetic bind -8.7%, B2AR arrestin -0.1%, MBNL1 CUG block -5.2% and BCR signal inh inconclusive.
CN(CCO)c1ccc(C=NNc2ccc([N+](=O)[O-])cc2S(=O)(=O)Nc2ccccc2C(=O)O)cc1 was read as GLS inhibitor 11.2µM*, B2AR arrestin 0.5% and BCR signal inh 0.7%.
Screening Cc1cnc(C(=O)OCC(=O)NC23CC4CC(CC(C4)C2)C3)cn1 returned GLS inhibitor 2.2%, Anesthetic bind 10µM*, B2AR arrestin 0.5%, MBNL1 CUG block -0.8% and BCR signal inh 3.8%.
`O=C1CCCC2=C1C(c1ccc(Br)cc1)c1c([nH]c(=S)[nH]c1=O)N2` (stereo unspecified) gave GLS inhibitor 12.6µM*, Anesthetic bind -8.0%, B2AR arrestin 0.1%, MBNL1 CUG block -4.6% and BCR signal inh inconclusive.
O=C(O)Cc1cccc(=O)c(O)c1C(=O)O was read as GLS inhibitor 2.24µM*.
Oc1ccc(NCc2ccccc2OCc2ccccc2)cc1 was read as GLS inhibitor inconclusive, Anesthetic bind inconclusive, B2AR arrestin 7.31µM* and BCR signal inh inconclusive.
For Cc1ccc(CN2C(=O)c3oc4ccc(C)cc4c(=O)c3C2c2ccc(O)cc2)cc1 (stereo unspecified) the results were GLS inhibitor -12.3% and Anesthetic bind 4.4%.
Screening Cc1ccc([N+](=O)[O-])cc1N=Nc1c(-c2ccc([N+](=O)[O-])cc2)[nH]n(C(N)=S)c1=O returned GLS inhibitor 16.1%, Anesthetic bind -15.8%, B2AR arrestin 0.708µM*, MBNL1 CUG block 3.6% and BCR signal inh inconclusive.
COc1ccc2cc(C(=O)N/N=C/c3sc4ccccc4c3O)ccc2c1 was read as GLS inhibitor 8.8%, Anesthetic bind -12.4%, B2AR arrestin -1.2%, MBNL1 CUG block inconclusive and BCR signal inh inconclusive.
`N#Cc1c2ccc(OCC(=O)NCc3ccco3)cc2n2ccccc12` gave GLS inhibitor -18.7%, Anesthetic bind 52.3%, B2AR arrestin -0.4%, MBNL1 CUG block -4.3% and BCR signal inh inconclusive.
`CS(=O)(=O)c1ccc(N)c(SSc2cc(S(C)(=O)=O)ccc2N)c1` gave GLS inhibitor 10µM*, B2AR arrestin 0.0% and BCR signal inh -0.1%.
Screening CCOc1ccc(N(CC(=O)Nc2ccccc2CC)S(=O)(=O)c2c(C)noc2C)cc1 returned GLS inhibitor 0.0% and Anesthetic bind 0.1%.
For CC1CCCCC1NC(=O)COC(=O)c1c2c(nc3ccccc13)/C(=C/c1ccco1)CC2 (stereo unspecified) the results were GLS inhibitor -23.0%, Anesthetic bind 1.1%, B2AR arrestin -0.6%, MBNL1 CUG block 44.3% and BCR signal inh 4.3%.
Screening Cc1ccccc1N=Cc1cccc(O)c1O returned GLS inhibitor inconclusive, Anesthetic bind -7.6%, B2AR arrestin 3.0%, MBNL1 CUG block 4.7% and BCR signal inh inconclusive.
CC(=O)c1ccc(OCc2cc(C(=O)N3CCOCC3)no2)cc1 was read as GLS inhibitor 5.7%, Anesthetic bind -5.4%, B2AR arrestin 0.3%, MBNL1 CUG block -5.4% and BCR signal inh 6.8%.
`Oc1ccc(/C=N/N2CCN(C3c4ccccc4-c4ccccc43)CC2)cc1O` gave GLS inhibitor 11.2µM*, Anesthetic bind -16.8%, B2AR arrestin -0.7%, MBNL1 CUG block -0.7% and BCR signal inh inconclusive.
